Compound activity (PubChem BioAssay)
The list is not random: actives were taken first. Their share in the collection is about 12%.
L3MBTL1 block: qHTS Assay for the Inhibitors of L3MBTL1; Lethal(3)malignant brain tumor-like protein 1 (Homo sapiens), Q9Y468; AlphaScreen L3MBTL1–H3K9me1 peptide binding; Potency, µM (series often up to 57.1 µM), for the others: at the highest dose activity, negative = inhibition, most hits filed as inhibitors; 0.66% of 230,000 active; AID 485360, 2010; also: % is scaled to controls: 0 for no effect and ±100 for the full control effect; nearly all actives have a fitted effect of over 60% in size
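Read-out is AlphaScreen signal from streptavidin donor and nickel chelate acceptor beads (10 ug/mL final each) bridging L3MBTL1 (50 nM) and biotinylated K9-monomethylated H3(1-15) peptide (75 nM), after 30 min compound exposure at room temperature.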
Sfp PPTase inh: qHTS Assay for Inhibitors of Bacillus subtilis Sfp phosphopantetheinyl transferase (PPTase); Biochemical Sfp PPTase activity, qHTS; Potency, µM, for inactives: largest response in the series, negative = inhibition, usual class: inhibitors; 3.5% of 310,000 active; 4'-phosphopantetheinyl transferase ffp (Bacillus subtilis), Q9F4F7;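 also: the enzyme is Sfp with the accession as filed and its product quenches rhodamine fluorescence; 0% = enzyme reaction without inhibitor and -100% = no enzyme wells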
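Reaction rates are the 30-min fluorescence difference (ex 525, em 598 nm) in wells containing 15 nM Sfp, 5 uM rhodamine-CoA and 12.5 uM BHQ-2-YbbR at pH 7.6 with 10 mM MgCl2.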
G9a inh: qHTS Assay for Inhibitors of Histone Lysine Methyltransferase G9a | Histone-lysine N-methyltransferase EHMT2 (Homo sapiens), Q96KQ7 | G9a H3K9 monomethylation, AlphaScreen, 2 h | Potency, µM (highest dose often 102 µM), inactives show at the highest dose activity, negative = inhibition, hits mostly inhibitors | 8.8% of 350,000 active | AID 504332, 2011; also: % is scaled to controls: 0 for no effect and ±100 for the full control effect; nearly all actives have a fitted effect of over 75% in size
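Compounds were preincubated with 20 nM G9a for 15 min, after which biotinylated H3K9 peptide (500 nM) and SAM (20 uM) started a 2 h room-temperature reaction. Monomethylated product was quantified by antibody-based AlphaScreen chemiluminescence.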
HP1b binding inh: HTS for Inhibitors of HP1-beta Chromodomain Interactions with Methylated Histone Tails; AlphaScreen HP1-beta / biotin-H3K9me3 peptide binding; AID 540317, 2011; 0.56% of 390,000 active; Potency, µM (titrated, usually from 114 µM), inactives show at the top dose activity change, negative = inhibition, most hits filed as inhibitors; Chromobox protein homolog 1 (Homo sapiens), P83916; also: nearly all actives have a fitted effect of over 70% in size
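Compound inhibition of the preformed complex between 50 nM HP1-beta and 50 nM biotinylated H3K9me3 peptide was read by AlphaScreen. Buffer was PBS pH 7.4 with 0.01% Tween-20. Incubations ran 30 min at room temperature, with 10 ug/mL donor/acceptor beads.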
JMJD2A Tudor: qHTS Assay for Inhibitors of JMJD2A-Tudor Domain; AlphaScreen JMJD2A-Tudor / H3K4me3 peptide binding; Potency, µM (titrated, usually from 114 µM), inactives show at the highest dose activity change, negative = inhibition, actives largely listed as inhibitors; 4.4% of 390,000 active; AID 504339, 2011; also: % is scaled to controls: 0 for no effect and ±100 for the full control effect; nearly all actives have a fitted effect of over 50% in size
BAZ2B block: qHTS Assay for Inhibitors of BAZ2B | Bromodomain adjacent to zinc finger domain protein 2B (Homo sapiens), Q9UIF8 | AlphaScreen BAZ2B-H3K14Ac peptide displacement | Potency, µM (top dose mostly 114 µM), without a hit: at the highest dose activity change, negative = inhibition, usual class: inhibitors | 4.4% of 360,000 active | AID 504333, 2011; also: % is scaled to controls: 0 for no effect and ±100 for the full control effect; nearly all actives have a fitted effect of over 60% in size
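Protein-peptide AlphaScreen: BAZ2B 50 nM, b-H3K14Ac 50 nM, 1x PBS pH 7.4 + 0.01% Tween-20. Preincubation 30 min RT; cpd 30 min RT (top 110 uM); beads 20 min RT, light-protected.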
An asterisk follows results filed as active; ? = inconclusive; nt = not tested or not shown; [ ] = dose if it differs, or a comment. Calls follow the shape of the dose curve; as a rule, active = well fitted curve in the direction sought with a large enough effect; inconclusive = small, poorly fitted or top-dose-only effect, or another doubt; inactive = no such curve, though single readings can be large; an effect the other way counts as inactive or inconclusive. Potency is read from the fitted curve at half-maximal effect.

SMILES	L3MBTL1 block	Sfp PPTase inh	G9a inh	HP1b binding inh	JMJD2A Tudor	BAZ2B block
CCOc1cccc(C(=O)Nc2ccc3ccccc3c2)c1	18%	8%	-11%	42%	4%	4%
CC1=NN(c2ccc(C(=O)O)cc2)C(=O)/C1=C\c1ccc(OC(=O)c2cccs2)cc1	?	?	32µM*	-8%	-6%[11.4 µM]	?
O=C(CCC(=O)Nc1ccc(Br)cc1)N/N=C/c1cc([N+](=O)[O-])ccc1O	-2%	17%	24%	34%	-13%	-32%
O=c1cc(-c2ccccc2)[nH]n2cnnc12	nt	3%	?	35%	-5%	-28%
COc1ccc(-c2ccc(CCC(=O)O)n2-c2ccc(Cl)cc2C)cc1	nt	nt	?	2%	?	?
COc1cc(NS(=O)(=O)c2ccc(NS(=O)(=O)c3ccccc3)cc2)nc(OC)n1	1%	14%	56µM*	12%	-15%	?
CCOC(=O)C1=C(O)C(=O)NC(c2ccccc2)=C(OC2CCCCC2)C1	2%	-2%	50µM*	26%	-19%	-9%
CN1c2ccccc2C(C)(C)C12C=Nc1c(cc(N3CCOCC3)c3ccccc13)O2 (configuration not stated)	-2%	-8%	45µM*	-15%	?	?
COc1ccc(C(=O)NC(=S)N2CCNC(=O)C2)cc1Br	9%	-3%	nt	-16%	35µM*	?
Cc1nnc2c3ccccc3nc(Nc3cccc(O)c3)n12	nt	nt	-36%[59 µM]	21%	0%	-14%
Cc1cccc(C)c1NC(=O)c1sc(N)nc1-c1ccccc1	11%	24%	6%	61%	-12%	-4%
COc1cccc(Nc2nnc(SCC(=O)Nc3sccc3C(N)=O)s2)c1	-29%	?	-12%[59 µM]	16%[57 µM]	-26%	79µM*
O=C(OCC1CCCO1)c1ccc2c(c1)N(Cc1ccccc1Cl)C(=O)c1ccccc1S2(=O)=O (configuration not stated)	nt	nt	-21%[59 µM]	55%	-11%	-4%
CCc1ccc(NC(=O)CCS(=O)(=O)c2ccc3c(c2)n(C)c(=O)c(=O)n3C)cc1	nt	nt	-1%[59 µM]	37%	-13%	0%
COc1cccc(-c2nc(N(C)Cc3ccco3)c3ccccc3n2)c1	nt	?	1%[0.501 µM]	nt	nt	nt
OC(CNCC1(N2CCCCC2)CCCCC1)COc1ccc(Cl)cc1Cl (configuration not stated)	-2%	-5%	50µM*	?	2.8µM*	-31%
COc1ccc(CNC(=O)c2ccc3ccccc3n2)cc1OC	nt	2%	27%	29%	-5%	1%
COC(=O)Cc1c(C)c2ccc(OCc3nn[nH]n3)cc2oc1=O	nt	-3%	?	12%	-11%	-35%
COc1cc(/C=C2/NC(=O)N(CC(=O)Nc3cccc(C)c3)C2=O)ccc1OCC(N)=O	-1%	3%	20%	?	20µM*	-17%
COc1ccccc1N1CCN(/N=C/c2cc(Br)ccc2F)CC1	-13%	-2%	?	-5%	?	?
CN(C)c1ccccc1C(=O)N1CCCC(C(=O)c2ccc3ccccc3c2)C1 (configuration not stated)	-28%	-18%	50µM*	-4%	?	?
CN(NC(=S)Nc1ccc(OC(F)F)cc1)C(=S)Nc1ccc(OC(F)F)cc1	3%	2%	?	-4%	-9%	-5%
CC(C)N1CCN(CC#Cc2ccccc2)CC1CCO (configuration not stated)	10%	-5%	-5%[12.7 µM]	49%	-9%	-11%
O=C1CC(SCc2nc3ccccc3[nH]2)C(=O)N1c1ccc(F)c(Cl)c1 (configuration not stated)	nt	-17%	40µM*	62%	3%	?
